Experiment [1] can be described thus: Her2 expression decrease, cell viability multiplex – SKBR3 breast tumor cells, AlphaScreen, ATP viability, primary screen (AID 461;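 active = Her2 level under about 52% in both replicate screens, with viability over 70% of control, limit read from the data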;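 for Her2 level: lower value means less Her2 protein in the cells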;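 for viability: percent of carrier control wells set as 100% viability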). Conditions: SKBR3 Her2 protein level, 18-24 h, measured here: SKBR3 viability, ATP luminescence, at 10 µM. For orientation: In Alpha technology, singlet oxygen from a donor bead excites a nearby acceptor bead.
In experiment [2] the target is Receptor tyrosine-protein kinase erbB-2 (Homo sapiens) (UniProt P04626). The description is as above. Conditions: 18-24 h, at 10 µM, stronger effect = lower value.
Experiment [3] in a line: reduced viability of SK-BR-3 breast cancer cells – cell-based, 24 h, human, pilot screen (AID 572).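 Note: compound exposure lasted between 18 and 24 h rather than exactly 24 h; 100% = carrier-treated control wells.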 The settings on record: SK-BR-3 viability, CellTiter-Glo luminescence, at 10 µM, stronger effect = lower value.
Experiment [4] can be described thus: HUVEC growth inhibition – cell-based, human, primary screen (AID 575;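 active = viability at or below 30% in both replicate assays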;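 note: 100% = median of untreated cell wells with 0.1% DMSO on each plate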). The settings on record: HUVEC proliferation, CellTiter-Glo luminescence, 72 h; at 10 µM; stronger effect = lower value.
Experiment [5] can be described thus: H69AR cell proliferation blockers – human, duplicate replicates, primary screen (AID 580;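 active = viability at or under a set limit in both replicates, limit being median viability minus 3 SD, cut at about 48% in these data, passing the limit was not always enough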;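 note: 100% = mean luminescence of untreated wells and 0% = no signal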). Conditions: H69AR lung tumor cells viability, ATP luminescence, 72 h; at 10 µM; stronger effect = lower value.
Experiment [6] in a line: MRP1 drug-resistance reversers in H69AR cells – cell-based, doxorubicin co-treatment, pilot screen (AID 601;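 active = viability loss from added drug above about 55%, and viability with drug at most 40%, in both replicates, limit read from the data, passing the limit was not always enough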). The settings on record: CellTiter-Glo, 72 h, at 10 µM; for differential viability (reversal): stronger effect = higher value. Background: ATP-based viability assays read luminescence as a measure of living cells.
Experiment [7] in a line: yeast transport mutant growth inhibition pilot in 384-well plates, post-Golgi transport modulator project (AID 636; in the data active = inhibition above about 31%). The settings on record: absorbance 615 nm, about 18 h, stronger effect = higher value.
The nature of experiment [8]: growth suppression of yeast trafficking mutant, preliminary HTS, modulators of trafficking downstream of Golgi apparatus project, 1536-format plate, OD 615 nm (AID 637; in the data active = inhibition above about 30%). The settings on record: yeast transport mutant growth, absorbance 615 nm, 18 h; stronger effect = higher value.
Experiment [9] is described as follows: S. cerevisiae growth inhibition in permissive medium (OD615), pilot counter-assay for S. cerevisiae lifespan shortening project, permissive growth control (AID 705;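 active = growth inhibition above 25% in both replicates, a cutoff set 3 SD above the mean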). The settings on record: OD615, 24 h, at 10 µM, stronger effect = higher value.
Experiment [10] is described as follows: S. cerevisiae growth inhibition in restrictive medium, OD615, pilot screen, restrictive growth control, yeast lifespan reduction project (AID 706;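 active = growth inhibition above a set limit, 3 SD over mean compound inhibition, in both replicates, cut at about 43% in these data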;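 note: modified DeaD lifespan yeast strain shifted to restrictive glucose medium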). The settings on record: OD615, 48 h, at 10 µM, stronger effect = higher value.
Experiment [11] is described as follows: doxorubicin toxicity protection in MRP-1 cells – H69AR cells, CellTiter-Glo, duplicate, MRP-1 activator project, pilot screen (AID 807;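 active = viability increase at or above a cutoff of the median across tested compounds plus 3 SD, cut at about 8.5% in these data, passing the limit was not always enough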;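 note: compound pretreatment 18-22 h then 72 h combined with doxorubicin; 0% = doxorubicin alone and 100% = vehicle without doxorubicin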). The settings on record: H69AR viability with doxorubicin, CellTiter-Glo luminescence; at 10 µM; stronger effect = higher value.
The nature of experiment [12]: viability of HCT116 without oncogenic beta-catenin – human colon tumor cells, pilot screen (AID 823;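 active = cell viability at or below a set limit in both duplicate runs, the limit being the all-compound median minus 4 SD, cut at about 23% in these data, passing the limit was not always enough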;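 note: 0% = wells killed by 20 µM Hyamine and 100% = untreated DMSO cell wells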). The settings on record: HCT116 beta-catenin knockout viability, CellTiter-Glo, 60 h; at 10 µM; stronger effect = lower value.
A short description of experiment [13]: viability of PTEN-null HCT116 cells – cell-based, HCT116 clonal line, CellTiter-Glo, pilot screen (AID 824;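 active = viability at or below 27.92% in each of two runs, the all-compound median minus 4 SD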;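 note: 0% = 20 µM Hyamine control and 100% = vehicle cell control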). The settings on record: HCT116 PTEN-deleted viability, 60 h, at 10 µM, stronger effect = lower value.
A short description of experiment [14]: RAM pathway blockade in budding yeast – dse1pr::URA3 reporter, 5-FOA selection, pilot screen (AID 869;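 active = inhibition over a set limit, the all-compound mean plus 3 SD, in both replicate runs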;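 note: 0% = DMSO wells with no growth and 100% = 10 µM 1-NA-PP1 with full growth; RAM network block rescues cells from 5-FOA so hits raise OD615 growth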). The settings on record: S. cerevisiae dse1pr::URA3 5-FOA growth, OD615, 2 d; at 10 µM; stronger effect = higher value; strain carries analog-sensitive mutant Cbk1 kinase.
[15] abbreviates: H69AR cells + 2 uM doxorubicin, measured here: viability with 2 uM doxorubicin, stronger effect = lower value.
Setting [16] is: H69AR cells, compound alone cytotoxicity.

This is an account of results in PubChem BioAssay.

Structures are written as SMILES. Records with an inconclusive call do not appear. Activity calls are given as the source filed them.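 Rule for the calls, unless noted: active = viability at or below 10% of carrier control in both of two separate runs; inconclusive = viability at or below 10% in only one of the two runs; inactive = the rest.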

Chain of Receptor tyrosine-protein kinase erbB-2 (Homo sapiens) (P04626 whole entry, looked up): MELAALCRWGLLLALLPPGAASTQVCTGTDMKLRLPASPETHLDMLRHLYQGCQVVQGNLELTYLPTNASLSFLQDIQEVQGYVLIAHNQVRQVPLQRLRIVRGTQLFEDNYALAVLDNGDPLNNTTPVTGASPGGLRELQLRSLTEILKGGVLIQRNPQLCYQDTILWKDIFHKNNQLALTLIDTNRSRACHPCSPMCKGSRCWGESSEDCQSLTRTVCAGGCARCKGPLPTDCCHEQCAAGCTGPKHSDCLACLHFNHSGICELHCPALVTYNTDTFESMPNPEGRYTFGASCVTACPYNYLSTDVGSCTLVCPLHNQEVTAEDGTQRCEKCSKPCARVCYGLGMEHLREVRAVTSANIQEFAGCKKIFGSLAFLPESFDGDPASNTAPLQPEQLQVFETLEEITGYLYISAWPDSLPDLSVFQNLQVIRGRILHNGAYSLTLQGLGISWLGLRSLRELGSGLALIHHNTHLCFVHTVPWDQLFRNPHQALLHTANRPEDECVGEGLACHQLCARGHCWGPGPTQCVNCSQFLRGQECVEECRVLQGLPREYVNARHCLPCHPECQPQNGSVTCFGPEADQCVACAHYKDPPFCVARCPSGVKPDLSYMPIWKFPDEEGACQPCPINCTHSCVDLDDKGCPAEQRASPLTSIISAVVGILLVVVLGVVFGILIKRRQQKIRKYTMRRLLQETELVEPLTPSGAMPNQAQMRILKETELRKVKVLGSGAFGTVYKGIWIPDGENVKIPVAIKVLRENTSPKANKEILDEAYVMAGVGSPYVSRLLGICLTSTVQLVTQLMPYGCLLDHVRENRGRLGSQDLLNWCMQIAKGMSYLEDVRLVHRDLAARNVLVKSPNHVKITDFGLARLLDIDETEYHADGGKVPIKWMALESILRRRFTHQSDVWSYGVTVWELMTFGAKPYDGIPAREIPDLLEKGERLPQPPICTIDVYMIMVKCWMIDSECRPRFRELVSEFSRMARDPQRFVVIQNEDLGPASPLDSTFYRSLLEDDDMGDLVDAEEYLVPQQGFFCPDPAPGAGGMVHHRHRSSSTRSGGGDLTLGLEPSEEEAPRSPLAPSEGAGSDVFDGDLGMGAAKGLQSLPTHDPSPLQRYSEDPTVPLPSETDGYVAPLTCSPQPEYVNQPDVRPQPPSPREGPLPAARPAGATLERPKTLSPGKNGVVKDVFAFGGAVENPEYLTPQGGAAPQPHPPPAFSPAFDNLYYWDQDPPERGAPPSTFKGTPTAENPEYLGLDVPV

A word on the viability: it is a read-out of living cells in per cent, often relative to untreated cells. One may read the inhibition as the change of the read-out against control, counted positive when it falls. Turning to `CCOC(=O)N1CCN(c2cc3[nH]c(=S)[nH]c3cc2F)CC1`, the viability in [1] was 112%; in experiment [3] it was 112% (inactive); in experiment [4], 100% (inactive); in experiment [5] it was 89.7% (inactive); in [6] (setting [15]), 96.4%; in [6] (setting [16]), 89.7%. Moreover, the Her2 level in [2] was 83% (inactive). For the same molecule, the differential viability (reversal) in experiment [6] (H69AR cells + 2 uM doxorubicin) was -6.7% (inactive). The inhibition in experiment [7] was -7.2% (inactive); in experiment [8] it was -2.58% (inactive).

With `CCOc1ccccc1N(C(=O)c1ccco1)C(C(=O)NC1CCCC1)c1cccnc1` (configuration not stated), the viability in [1] was 84%; in [3] it was 84% (inactive); in [4], 101% (inactive); in experiment [5] it was 90.5% (inactive); in experiment [6] (setting [15]), 96.6%; in [6] (setting [16]), 90.5%. The Her2 level in [2] was 104% (inactive). The differential viability (reversal) in experiment [6] (H69AR cells + 2 uM doxorubicin) was -6.1% (inactive). Further, the figures for the inhibition in [7] and in experiment [8] were -1.78% (inactive) and -2.54% (inactive), respectively.

For the molecule `CCOC(=O)c1sc(NC(=O)CSc2nnc(-c3ccco3)n2CC)c(C(=O)OCC)c1C`, the viability in experiment [1] was 101%; in experiment [3], 101% (inactive); in experiment [4], 77.5% (inactive); in experiment [5], 74.2% (inactive). In addition, in experiment [2], the Her2 level was 71% (inactive). Besides, the inhibition in [7] is -0.66% (inactive); in experiment [8] it was -0.32% (inactive).

As for `O=C(Oc1cc2oc(=O)c3c(c2cc1Cl)CCCC3)c1ccco1`, the viability in experiment [1] is 82%; in experiment [3] it was 82% (inactive); in [4], 89.6% (inactive); in experiment [5] it was 80.2% (inactive); in experiment [6] (setting [15]) it was 93.2%; in [6] (setting [16]), 80.2%. For the same molecule, the values for the viability in experiment [12] and in experiment [13] were 108% (inactive) and 104% (inactive), respectively. In addition, the Her2 level in experiment [2] was 87% (inactive). Further, the differential viability (reversal) in experiment [6] (H69AR cells + 2 uM doxorubicin) was -13.1% (inactive). The inhibition in experiment [7] is 1.28% (inactive); in experiment [8], -4% (inactive); in [14], 1.97% (inactive). Further, the growth inhibition in experiment [9] was -14.7% (inactive); in experiment [10] it was -13.7% (inactive). The viability increase in experiment [11] is -3.67% (inactive).

For `CC[C@]1(O)C[C@@H]2CN(CCc3c([nH]c4ccccc34)[C@@](C(=O)OC)(c3cc4c(cc3OC)N(C)[C@H]3[C@@](O)(C(=O)OC)[C@H](OC(C)=O)[C@]5(CC)C=CCN6CC[C@]43[C@@H]65)C2)C1`, the viability in experiment [1] was 108%; in [3], 108% (inactive); in [4], 10.5% (active); in experiment [6] (setting [15]) it was 55.7%; in experiment [6] (setting [16]), 17.5%. Besides, the Her2 level in [2] is 78.5% (inactive). Also, in experiment [6] (H69AR cells + 2 uM doxorubicin), the differential viability (reversal) was -38.2% (inactive).

Consider `Clc1ccc(C2Nc3ccccc3-n3cccc32)cc1` (configuration not stated), for which the viability is 92% in [1]; 92% (inactive) in [3]; 60.8% (inactive) in [4]; 66.7% (inactive) in experiment [5]; 75.9% in experiment [6] (setting [15]); 66.7% in experiment [6] (setting [16]). Also, the viability in [12] was 82.8% (inactive); in [13], 81.3% (inactive). The Her2 level in experiment [2] is 82% (inactive). In [6] (H69AR cells + 2 uM doxorubicin), the differential viability (reversal) was -9.2% (inactive). Further, the inhibition in [7] was -3.87% (inactive); in experiment [8], 7% (inactive); in experiment [14] it was 3.41% (inactive). Further, the growth inhibition was -26% (inactive) in experiment [9] and -13.6% (inactive) in experiment [10]. Also, in [11], the viability increase is -4.67% (inactive).

Take `Cc1ccc(CCNC(=O)C2CCCN2S(=O)(=O)c2ccc3c(c2)CCC(=O)N3)cc1` (configuration not stated): the viability in experiment [1] was 87.5%; in [3], 87.5% (inactive); in experiment [4], 91.8% (inactive); in experiment [5] it was 101% (inactive); in experiment [6] (setting [15]) it was 96.2%; in [6] (setting [16]), 101%. The viability was 101% (inactive) in experiment [12] and 98.8% (inactive) in [13]. The Her2 level in experiment [2] is 93.5% (inactive). Also, the differential viability (reversal) in [6] (H69AR cells + 2 uM doxorubicin) was 4.97% (inactive). Further, the figures for the inhibition in [7], in experiment [8] and in [14] were -1.33% (inactive), 11.2% (inactive) and 2% (inactive), respectively. The growth inhibition in [9] was -8.07% (inactive); in experiment [10] it was -8.79% (inactive). For the same molecule, in [11], the viability increase is 3.43% (inactive).
